Screening data deposited in PubChem BioAssay by National Center for Advancing Translational Sciences (NCATS).
Pf growth 96h: Primary qHTS for delayed death inhibitors of the malarial parasite plastid, 96 hour incubation; AID 504834, 2011; Potency, µM (top dose mostly 28.7 µM), for inactives: top-dose activity change, negative = inhibition, actives largely listed as inhibitors; hit rate 6.9% among 320,000; P. falciparum luciferase reporter growth, 96 h; further: potency means the concentration at half of the fitted maximal effect; on the % scale 0 is the no-effect control and ±100 the full control effect
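Luminescence readout: decreased luciferase signal marks inhibited growth of reporter-expressing P. falciparum in infected red cells (2% hematocrit, 0.05% parasitemia final), exposed to compound two generations (96 h, 37 C, 5% CO2).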
Sm TGR block: qHTS Assay for the Inhibitors of Schistosoma Mansoni Peroxiredoxins; Schistosoma mansoni thioredoxin glutathione reductase (TGR), Q962Y6; purified TGR, DTNB reduction, TNB absorbance 405 nm; Potency, µM (top dose mostly 114 µM), without a hit: at the highest dose activity change, negative = inhibition, hits mostly inhibitors; hit rate 3% among 360,000; AID 485364, 2010; further: potency means the concentration at half of the fitted maximal effect; on the % scale 0 is the no-effect control and ±100 the full control effect; nearly all actives have a fitted effect of over 60% in size
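First, TGR (20 nM dispensed) and NADPH were mixed with compound. Second, a 15 min room-temperature incubation followed. Third, further NADPH and then DTNB were added to start the reaction. Finally, TNB absorbance was monitored kinetically.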
SARS PLpro yeast: qHTS of Yeast-based Assay for SARS-CoV PLP | hit rate 0.19% among 330,000 | AID 485353, 2010 | Potency, µM (titrated, usually from 32.9 µM), for the others: at the highest dose activity, positive = growth rescue, actives largely listed as activators | S. cerevisiae expressing SARS-CoV PLpro, growth rescue; calls by dose curve; further: potency means the concentration at half of the fitted maximal effect; 0% is about no effect; nearly all actives have a fitted effect of over 55% in size
HCV inhibitor: qHTS Assay for Inhibitors of Hepatitis C Virus (HCV) | Huh7.5.1 HCVcc-Cre infection, luciferase reporter, 44 h | Potency, µM (titrated, usually from 41.8 µM), for inactives: top-dose activity change, negative = inhibition, actives largely listed as inhibitors | hit rate 3.4% among 340,000; further: potency means the concentration at half of the fitted maximal effect; on the % scale 0 is the no-effect control and ±100 the full control effect
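After 44 h co-culture of compound, cells and HCVcc-Cre (~0.5 moi), substrate is added for 15 min at room temperature and luciferase measured over 15 sec. Cells were seeded at 1,000/well and pre-cultured 4 h.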
HCMV antiviral: qHTS Assay for inhibitors of the human cytomegalovirus (HCMV) | HFF cells, HCMV-luciferase reporter, 72 h; active compounds read low | activity change, negative = inhibition, % at 57.5 µM | hit rate 4.5% among 410,000 | AID 1259415, 2018; in the data active means activity change below about -60%; inconclusive means no clear call, values can overlap the other calls; inactive means above about -39%; further: on the % scale 0 is the no-effect control and ±100 the full control effect
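Two compound doses tested in HFFs infected with HCMV-luciferase, MOI 1 PFU/cell, 72 h at 37C. Lysate luminescence read with OneGlo; data normalized against buffer-only and 10uM Salinomycin inhibitor controls.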
Pf growth 48h: Primary qHTS for delayed death inhibitors of the malarial parasite plastid, 48 hour incubation | AID 504832, 2011 | P. falciparum luciferase growth in erythrocytes, 48 h | Potency, µM (doses to about 28.7 µM), inactives show at the highest dose activity change, negative = inhibition, actives largely listed as inhibitors | hit rate 5.9% among 310,000; further: potency means the concentration at half of the fitted maximal effect; on the % scale 0 is the no-effect control and ±100 the full control effect
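Luciferase-expressing parasites in RBCs, 2% Hct / 0.1% parasitemia final; RPMI 1640 + 0.5% Albumax; 37 C, 5% CO2, one generation; luminescence read-out, lower signal = inhibition.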
* marks the source's active call; other numbers are inactive results; ? = inconclusive; . = not tested or not shown; [ ] = remark or other dose. A selection: hits, their analogues and other compounds. The true share with any hit is near 15%. Unless noted, the call rests on the fitted dose curve; in most records, active means well fitted curve in the direction sought with a large enough effect; inconclusive means small, poorly fitted or top-dose-only effect, or another doubt; inactive means no such curve, though single readings can be large; an effect the other way counts as inactive or inconclusive.

SMILES | Pf growth 96h | Sm TGR block | SARS PLpro yeast | HCV inhibitor | HCMV antiviral | Pf growth 48h
CCCOc1ccc(C2C3=C(Nc4nc(N)[nH]c(=O)c42)c2ccccc2C3=O)cc1 (stereo unspecified) | ? | 3.6% | 0.6% | ? | -67.3* | ?
CCN1CCN(CCc2nc3cc(NC(=O)COc4ccc(Cl)cc4)ccc3n2C)CC1 | 6.57µM* | 28.5% | -0.9% | ? | -38.1 | 5.22µM*
CC(=O)Nc1ccc(N/C(C)=C/C(=O)c2cccnc2)cc1 | 64.9% | 4.8% | -20.0% | 0.2% | -61.5* | 16.5%
CCC(c1nnnn1C1CCCC1)N1CCN(c2cccc(OC)c2)CC1 (stereo unspecified) | 27.3% | -22.2%[57.1 µM] | 0.3% | 17.0% | -33.9 | 11.7µM*
Cn1cnnc1SCC(=O)NNC(=O)c1ccc(Cl)cc1 | -9.2% | -24.6% | 16.6% | 10.6% | -39.6 | 11.1%
COc1ccccc1CNC(=O)C1CCN(S(=O)(=O)c2ccc(-n3cnnn3)cc2)CC1 | ? | 7.9% | -1.2% | 20.8% | -17.0 | ?
CCCCCCN(C(=O)CCCCCN1C(=O)NC(c2ccc(-c3ccccc3)cc2)C(C(=O)OCc2ccccc2)=C1C)C(C(=O)NCCCC)c1ccc(O)c(C(=O)OC)c1 (stereo unspecified) | 2.08µM* | 15.0% | 1.5% | . | . | 2.08µM*
Cc1cc(Oc2cc(N)cc([N+](=O)[O-])c2)ccc1Cl | 8.28µM* | 0.4% | 13.3% | -4.0% | -15.6 | 14.0%
CC(C)(C)c1ccc(-c2nc(C#N)c(NCCCn3ccnc3)o2)cc1 | 8.28µM* | 0.1% | -0.9% | 0.3% | 11.2 | ?
Cc1ccc(S(=O)(=O)Nc2cc3c4c(c2)CCN4C(=O)CC3)cc1 | 1.4% | -17.6% | . | 11.6% | 68.7 | -28.0%
CC(C)(C)c1ccc(C(=O)Cn2nc(C(=O)O)c3ccccc3c2=O)cc1 | -10.9% | 17.1% | 0.2% | 3.2% | -14.4 | -6.4%
CCN(CC)C(=O)CSc1nc2cc3c(cc2c(=O)n1Cc1ccc2c(c1)OCO2)OCO3 | . | 1.3% | -1.2% | ? | ? | ?
CC(=O)Nc1c(C)ccc([N+](=O)[O-])c1C | . | . | . | 10.6% | -19.4 | .
COc1ccc(CN2CCN(C(=O)CCC(=O)Nc3nnc(C(F)(F)F)s3)CC2)cc1F | ? | -2.2% | -6.2% | -15.2% | -33.9 | -8.7%
CCOC(=O)c1oc2nc3c(cc2c1N)CCCC3 | 11.7µM* | -3.6% | -1.6% | -9.2% | 76.3 | 202.8%
N#Cc1c(NCCN)nc(NCc2ccccc2)c2c1CCN(Cc1ccccc1)C2 | 70.4% | -9.9% | -0.8% | ? | . | 9.28µM*
CCC1Oc2ccc(C)cc2N(CC(=O)NCc2ccc(F)cc2)C1=O (stereo unspecified) | . | -3.5% | . | . | -12.3 | .
O=C(O)C1CCCCC1C(=O)NCCc1ccc(F)cc1 (stereo unspecified) | 9.28µM* | -5.9% | 0.4% | 16.1% | 8.9 | 21.3%
COc1ccc2nc(-c3ccccc3)[nH]c(=O)c2c1 | . | . | . | 2.82µM* | 23.0 | .
c1ccc(CSc2nnc(C3CCNCC3)o2)cc1 | . | 1.8% | . | . | -2.8 | .
N#Cc1c(/N=C/C=C/c2ccccc2)sc2c1CCCC2 | 32.9% | -24.6% | 0.1% | . | -23.1 | 70.1%
CCN(CC)c1ccc(NC(=O)CN2CCN(CC(=O)Nc3ccccc3F)CC2)cc1 | 28.0% | -20.7% | 24.7% | 11.9% | 41.5 | 11.7µM*
Cc1ccc(CNC(=O)C2CCN(S(=O)(=O)c3ccc4c(c3)CC(C)N4C(=O)C3CC3)CC2)cc1 (stereo unspecified) | -2.6% | -3.3% | 8.1% | ? | -9.7 | 0.0%
Cc1cccc(-c2cc3nc(C)cc(NCCCn4ccnc4)n3n2)c1 | . | -1.6% | 10.8% | ? | 108.3 | ?
Cc1noc(C)c1S(=O)(=O)N(C)C[C@H]1Oc2ccc(NC(=O)CCC(F)(F)F)cc2C(=O)N([C@H](C)CO)C[C@@H]1C | . | . | 11.6% | 6.6% | -13.4 | .
SMILES | Pf growth 96h | Sm TGR block | SARS PLpro yeast | HCV inhibitor | HCMV antiviral | Pf growth 48h
O=C1c2ccccc2/C(=C\c2ccc3[nH]ccc3c2)N1c1ccccc1 | . | . | 1.8% | ? | -66.5* | .
COc1ccc(CN2CCc3c(c(=O)n4ncc(C(=O)N5CCN(c6ccccc6F)CC5)c4n3C)C2)cc1 | . | 3.1% | . | . | ? | .
CC(=O)Nc1ccc(Nc2cc(C)nc3ccccc23)cc1 | . | . | . | 8.5% | 27.2 | .
COc1ccc(S(=O)(=O)n2cccc2)cc1 | . | . | . | 7.7% | -5.4 | .
CS(=O)(=O)N(CC(=O)N1CCN(Cc2ccccc2)CC1)c1cccc([N+](=O)[O-])c1 | 2.94µM* | -26.5% | 4.7% | -0.8% | 15.1 | ?
FC(F)(F)c1nc2ccccc2n2c(-c3ccc(Cl)cc3)nnc12 | -2.6% | 4.8% | 3.4% | 5.1% | -105.7* | -12.6%
CC1CN(C(=S)Nc2ccc(F)cc2F)CC(C)O1 (stereo unspecified) | 21.8% | -8.3% | -0.8% | 5.1% | 15.7 | 9.8%
O=C(NCCc1csc(-c2ccc(C(F)(F)F)cc2)n1)c1ccc(F)c(F)c1 | . | 6.4% | . | . | -63.4* | .
O=C(NC1CC1)c1cc(=S)[nH]c2ccccc12 | . | . | 5.3% | ? | -2.6 | .
CC(=O)N1c2ccc(S(=O)(=O)N3CCC(C(=O)NCc4ccccc4Cl)CC3)cc2CC1C (stereo unspecified) | 9.28µM* | 0.4% | 23.6% | 8.9% | -4.2 | ?
N#Cc1c(N2CCCCC2)nc(N2CCCCC2)c2c1CCN(Cc1ccccc1)C2 | 97.9% | -22.4% | -1.3% | ? | ? | 3.7µM*
Cc1cc(C(=O)N/N=C/c2ccc([N+](=O)[O-])cc2)c2ccccc2n1 | -16.2% | 19.7% | 0.2% | -3.1% | -0.5 | 8.5%
O=[N+]([O-])c1ccc(Sc2nc3ccccc3[nH]2)c(Cl)c1 | . | . | . | . | 16.2 | .
CC(C)OC(=O)c1ccc2nc3ccccc3nc2c1 | 124.2% | 8.3% | -3.1% | -23.1% | -9.2 | 69.9%
CCC(=O)c1cc(-c2nc3ccccc3n2C)n(C)c1 | . | -7.2% | -4.6% | -13.2% | 48.4 | 13.2%
Cn1c(=O)c2c(nc(N3CCN(c4ccccn4)CC3)n2Cc2ccccc2Cl)n(C)c1=O | 13.1µM* | 14.9% | 1.4% | ? | -1.2 | 9.28µM*
CCCCOCC1CN(CCCC)S(=O)(=O)c2c(cccc2N2CCCCC2)O1 (stereo unspecified) | . | . | . | . | -1.1 | .
CCOc1ccccc1N(CC(=O)Nc1ccccc1)S(=O)(=O)c1ccccc1 | 11.7µM* | -18.2% | 8.4% | -20.9% | -97.7* | ?
Cc1ccc(S(=O)(=O)N=Nc2c(O)[nH]c3ccccc23)cc1 | 11.7µM* | -20.9% | -5.4% | 4.0% | 1.5 | 5.2%
O=C(N[C@H]1c2ccccc2C[C@H]1O)[C@H]1O[C@@H](n2ccc(=O)[nH]c2=O)[C@H](O)[C@@H]1O | . | . | . | . | 13.3 | .
